Experimental data from PMC11006913.
Substitutions are numbered along the chain they refer to.

What was measured:
Test in all cases: PBM; 200 nM protein, PBS
Conditions in all cases: dsDNA, one strand shown
[1] = biological target: NKX2-5 (Homo sapiens, UniProt P52952 125-210, R139K)
[2] = biological target: PRRX1 (Homo sapiens, UniProt P54821 80-166, F113S)
[3] = biological target: T1, NKX2-6 (Homo sapiens, UniProt A6NCS4 118-204, R150C)
T1 sequence: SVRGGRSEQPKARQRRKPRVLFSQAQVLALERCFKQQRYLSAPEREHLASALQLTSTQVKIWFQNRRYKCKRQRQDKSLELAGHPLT

[4] = biological target: T2, NKX2-6 (Homo sapiens, UniProt A6NCS4 118-204)
T2 sequence: T1 sequence with C33R

[5] = biological target: T3, NKX2-6 (Homo sapiens, UniProt A6NCS4 118-204, F151L)
T3 sequence: T1 sequence with C33R, F34L

[6] = biological target: NKX3-2 (Homo sapiens, UniProt P78367 192-278, P234S)
[7] = biological target: PRRX1 (Homo sapiens, UniProt P54821 80-166)
[8] = biological target: NKX2-5 (Homo sapiens, UniProt P52952 125-210)
[9] = biological target: NKX3-2 (Homo sapiens, UniProt P78367 192-278)
[10] = biological target: HOXA7 (Homo sapiens, UniProt P31268 116-202)
[11] = biological target: HOXB6 (Homo sapiens, UniProt P17509 132-218, K202E)
[12] = biological target: HOXA7 (Homo sapiens, UniProt P31268 116-202, W177C)
[13] = biological target: HOXB6 (Homo sapiens, UniProt P17509 132-218)
[14] = biological target: HOXA2 (Homo sapiens, UniProt O43364 129-215, R185T)
[15] = biological target: MSX2 (Homo sapiens, UniProt P35548 130-214, R199I)
[16] = biological target: HOXD13 (Homo sapiens, UniProt P35453 263-343, T313R)
[17] = biological target: HOXA2 (Homo sapiens, UniProt O43364 129-215, R185K)
[18] = biological target: HOXD13 (Homo sapiens, UniProt P35453 263-343)
[19] = biological target: MSX2 (Homo sapiens, UniProt P35548 130-214)
[20] = biological target: VAX1 (Homo sapiens, UniProt Q5SQQ9 86-172)
[21] = biological target: HOXD13 (Homo sapiens, UniProt P35453 263-343, T313A)
[22] = biological target: MSX2 (Homo sapiens, UniProt P35548 130-214, F161Y)
[23] = biological target: VAX1 (Homo sapiens, UniProt Q5SQQ9 86-172, T142I)
[24] = biological target: HOXA2 (Homo sapiens, UniProt O43364 129-215, Y150S)
[25] = biological target: HOXA2 (Homo sapiens, UniProt O43364 129-215)
[26] = biological target: VAX1 (Homo sapiens, UniProt Q5SQQ9 86-172, K157R)
VAX1 (Homo sapiens, UniProt Q5SQQ9 86-172, K157R), sequence (Q5SQQ9 86-172 K157R): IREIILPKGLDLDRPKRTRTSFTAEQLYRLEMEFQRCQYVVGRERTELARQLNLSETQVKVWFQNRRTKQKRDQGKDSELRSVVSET

NKX2-5 (Homo sapiens, UniProt P52952 125-210), sequence (P52952 125-210): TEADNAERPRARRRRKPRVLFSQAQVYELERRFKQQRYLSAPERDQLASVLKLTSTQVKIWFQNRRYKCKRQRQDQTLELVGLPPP
NKX2-5 (Homo sapiens, UniProt P52952 125-210, R139K), sequence (P52952 125-210 R139K): as the sequence (P52952 125-210) above, with R15K counted along it
HOXA7 (Homo sapiens, UniProt P31268 116-202), sequence (P31268 116-202): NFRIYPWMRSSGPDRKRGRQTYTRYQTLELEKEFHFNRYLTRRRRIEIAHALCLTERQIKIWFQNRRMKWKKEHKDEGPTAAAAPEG
HOXB6 (Homo sapiens, UniProt P17509 132-218), sequence (P17509 132-218): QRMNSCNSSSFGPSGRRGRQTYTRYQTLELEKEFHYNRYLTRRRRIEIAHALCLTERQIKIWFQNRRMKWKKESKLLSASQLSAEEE
HOXB6 (Homo sapiens, UniProt P17509 132-218, K202E), sequence (P17509 132-218 K202E): as the sequence (P17509 132-218) above, with K71E counted along it
HOXA7 (Homo sapiens, UniProt P31268 116-202, W177C), sequence (P31268 116-202 W177C): as the sequence (P31268 116-202) above, with W62C counted along it
HOXA2 (Homo sapiens, UniProt O43364 129-215, R185K), sequence (O43364 129-215 R185K): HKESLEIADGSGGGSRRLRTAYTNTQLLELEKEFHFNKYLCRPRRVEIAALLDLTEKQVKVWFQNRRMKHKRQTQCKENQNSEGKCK
HOXA2 (Homo sapiens, UniProt O43364 129-215, R185T), sequence (O43364 129-215 R185T): as the sequence (O43364 129-215 R185K) above, with K57T counted along it
PRRX1 (Homo sapiens, UniProt P54821 80-166), sequence (P54821 80-166): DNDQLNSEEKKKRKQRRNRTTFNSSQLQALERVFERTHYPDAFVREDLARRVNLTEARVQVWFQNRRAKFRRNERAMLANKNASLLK
HOXD13 (Homo sapiens, UniProt P35453 263-343), sequence (P35453 263-343): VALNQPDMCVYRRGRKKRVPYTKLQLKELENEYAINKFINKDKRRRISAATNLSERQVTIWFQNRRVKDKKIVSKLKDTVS
HOXD13 (Homo sapiens, UniProt P35453 263-343, T313A), sequence (P35453 263-343 T313A): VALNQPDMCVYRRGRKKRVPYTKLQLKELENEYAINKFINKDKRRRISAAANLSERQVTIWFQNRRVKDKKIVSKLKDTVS
PRRX1 (Homo sapiens, UniProt P54821 80-166, F113S), sequence (P54821 80-166 F113S): as the sequence (P54821 80-166) above, with F34S counted along it
NKX3-2 (Homo sapiens, UniProt P78367 192-278, P234S), sequence (P78367 192-278 P234S): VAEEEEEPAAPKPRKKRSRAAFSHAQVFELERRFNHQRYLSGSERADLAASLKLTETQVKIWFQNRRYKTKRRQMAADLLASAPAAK
MSX2 (Homo sapiens, UniProt P35548 130-214, R199I), sequence (P35548 130-214 R199I): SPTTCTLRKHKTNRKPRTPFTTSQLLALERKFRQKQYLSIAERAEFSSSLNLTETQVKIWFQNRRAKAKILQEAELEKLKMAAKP
MSX2 (Homo sapiens, UniProt P35548 130-214, F161Y), sequence (P35548 130-214 F161Y): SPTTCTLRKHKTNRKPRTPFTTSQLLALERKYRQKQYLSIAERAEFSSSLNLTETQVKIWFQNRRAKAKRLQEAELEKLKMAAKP
NKX3-2 (Homo sapiens, UniProt P78367 192-278), sequence (P78367 192-278): as the sequence (P78367 192-278 P234S) above, with S43P counted along it
HOXA2 (Homo sapiens, UniProt O43364 129-215), sequence (O43364 129-215): as the sequence (O43364 129-215 R185K) above, with K57R counted along it
HOXD13 (Homo sapiens, UniProt P35453 263-343, T313R), sequence (P35453 263-343 T313R): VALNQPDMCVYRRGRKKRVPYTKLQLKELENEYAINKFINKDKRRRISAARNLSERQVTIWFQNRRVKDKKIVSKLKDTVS
HOXA2 (Homo sapiens, UniProt O43364 129-215, Y150S), sequence (O43364 129-215 Y150S): as the sequence (O43364 129-215 R185K) above, with Y22S, K57R counted along it
VAX1 (Homo sapiens, UniProt Q5SQQ9 86-172, T142I), sequence (Q5SQQ9 86-172 T142I): as the sequence (Q5SQQ9 86-172 K157R) above, with T57I, R72K counted along it
MSX2 (Homo sapiens, UniProt P35548 130-214), sequence (P35548 130-214): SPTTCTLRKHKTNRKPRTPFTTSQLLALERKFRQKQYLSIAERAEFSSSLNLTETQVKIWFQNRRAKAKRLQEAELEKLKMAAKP
VAX1 (Homo sapiens, UniProt Q5SQQ9 86-172), sequence (Q5SQQ9 86-172): as the sequence (Q5SQQ9 86-172 K157R) above, with R72K counted along it

## CACTTAGC
[1]
  binding signal: 12.6 upbm affinity estimate (log intensity, higher = more binding, comparable within an allelic series)
[2]
  binding signal: 9.83 upbm affinity estimate (log intensity, higher = more binding, comparable within an allelic series)
[3]
  binding signal: 11.7 upbm affinity estimate (log intensity, higher = more binding, comparable within an allelic series)
[4]
  binding signal: 13.5 upbm affinity estimate (log intensity, higher = more binding, comparable within an allelic series)
[5]
  binding signal: 10.8 upbm affinity estimate (log intensity, higher = more binding, comparable within an allelic series)
[6]
  binding signal: 12.9 upbm affinity estimate (log intensity, higher = more binding, comparable within an allelic series)
[7]
  binding signal: 11.8 upbm affinity estimate (log intensity, higher = more binding, comparable within an allelic series)
[8]
  binding signal: 12.5 upbm affinity estimate (log intensity, higher = more binding, comparable within an allelic series)
[9]
  binding signal: 13 upbm affinity estimate (log intensity, higher = more binding, comparable within an allelic series)

## CAGAGCCG
[1]
  binding signal: 8.74 upbm affinity estimate (log intensity, higher = more binding, comparable within an allelic series)
[10]
  binding signal: 8.45 upbm affinity estimate (log intensity, higher = more binding, comparable within an allelic series)
[11]
  binding signal: 8.99 upbm affinity estimate (log intensity, higher = more binding, comparable within an allelic series)
[12]
  binding signal: 8.36 upbm affinity estimate (log intensity, higher = more binding, comparable within an allelic series)
[8]
  binding signal: 8.8 upbm affinity estimate (log intensity, higher = more binding, comparable within an allelic series)
[13]
  binding signal: 9 upbm affinity estimate (log intensity, higher = more binding, comparable within an allelic series)

## ACGCCCGG
[1]
  binding signal: 8.77 upbm affinity estimate (log intensity, higher = more binding, comparable within an allelic series)
[11]
  binding signal: 8.95 upbm affinity estimate (log intensity, higher = more binding, comparable within an allelic series)
[8]
  binding signal: 8.74 upbm affinity estimate (log intensity, higher = more binding, comparable within an allelic series)
[13]
  binding signal: 9.06 upbm affinity estimate (log intensity, higher = more binding, comparable within an allelic series)

## CCGGACCG
[1]
  binding signal: 8.49 upbm affinity estimate (log intensity, higher = more binding, comparable within an allelic series)
[10]
  binding signal: 8.43 upbm affinity estimate (log intensity, higher = more binding, comparable within an allelic series)
[12]
  binding signal: 8.36 upbm affinity estimate (log intensity, higher = more binding, comparable within an allelic series)
[8]
  binding signal: 8.49 upbm affinity estimate (log intensity, higher = more binding, comparable within an allelic series)

## CCCTGGCC
[1]
  binding signal: 8.8 upbm affinity estimate (log intensity, higher = more binding, comparable within an allelic series)
[14]
  binding signal: 6.94 upbm affinity estimate (log intensity, higher = more binding, comparable within an allelic series)
[15]
  binding signal: 9.39 upbm affinity estimate (log intensity, higher = more binding, comparable within an allelic series)
[16]
  binding signal: 9.22 upbm affinity estimate (log intensity, higher = more binding, comparable within an allelic series)
[17]
  binding signal: 10.1 upbm affinity estimate (log intensity, higher = more binding, comparable within an allelic series)
[18]
  binding signal: 9.28 upbm affinity estimate (log intensity, higher = more binding, comparable within an allelic series)
[19]
  binding signal: 9.37 upbm affinity estimate (log intensity, higher = more binding, comparable within an allelic series)
[20]
  binding signal: 6.64 upbm affinity estimate (log intensity, higher = more binding, comparable within an allelic series)
[21]
  binding signal: 9.38 upbm affinity estimate (log intensity, higher = more binding, comparable within an allelic series)
[22]
  binding signal: 9.41 upbm affinity estimate (log intensity, higher = more binding, comparable within an allelic series)
[23]
  binding signal: 6.9 upbm affinity estimate (log intensity, higher = more binding, comparable within an allelic series)
[24]
  binding signal: 10.4 upbm affinity estimate (log intensity, higher = more binding, comparable within an allelic series)
[25]
  binding signal: 6.83 upbm affinity estimate (log intensity, higher = more binding, comparable within an allelic series)
[26]
  binding signal: 6.7 upbm affinity estimate (log intensity, higher = more binding, comparable within an allelic series)
[8]
  binding signal: 8.75 upbm affinity estimate (log intensity, higher = more binding, comparable within an allelic series)
